Assay results published in ChEMBL document CHEMBL3433997, “St. Jude Leishmania screening dataset” (2016).

Key:
Format in all cases: functional
[1] = biological target: Solute carrier family 2, facilitated glucose transporter member 1 (Homo sapiens) (UniProt P11166); test: ST_JUDE_LEISH: Cytotoxicity at 2uM final concentration against transgenic Leishmania Mexicana promastigotes LmGLUT1 that are glucose transport deficient and complemented with the human glucose transporter GLUT1. Activity is measured by DNA content using SYBR green in vitro
[2] = biological target: Hexose transporter 1 (Plasmodium falciparum) (UniProt O97467); test: ST_JUDE_LEISH: Cytotoxicity at 2uM final concentration against transgenic Leishmania Mexicana promastigotes LmPfHT that are glucose transport deficient and complemented with the Plasmodium falciparum hexose transporter. Activity is measured by DNA content using SYBR green in vitro
[3] = biological target: Glucose transporter (Leishmania mexicana) (UniProt O61059); test: ST_JUDE_LEISH: Cytotoxicity at 2uM final concentration against transgenic Leishmania Mexicana promastigotes LmGT2 that are glucose transport deficient and complemented with the L. Mexicana glucose transporter 2. Activity is measured by DNA content using SYBR green in vitro

Chain of Solute carrier family 2, facilitated glucose transporter member 1 (Homo sapiens) (P11166 whole entry): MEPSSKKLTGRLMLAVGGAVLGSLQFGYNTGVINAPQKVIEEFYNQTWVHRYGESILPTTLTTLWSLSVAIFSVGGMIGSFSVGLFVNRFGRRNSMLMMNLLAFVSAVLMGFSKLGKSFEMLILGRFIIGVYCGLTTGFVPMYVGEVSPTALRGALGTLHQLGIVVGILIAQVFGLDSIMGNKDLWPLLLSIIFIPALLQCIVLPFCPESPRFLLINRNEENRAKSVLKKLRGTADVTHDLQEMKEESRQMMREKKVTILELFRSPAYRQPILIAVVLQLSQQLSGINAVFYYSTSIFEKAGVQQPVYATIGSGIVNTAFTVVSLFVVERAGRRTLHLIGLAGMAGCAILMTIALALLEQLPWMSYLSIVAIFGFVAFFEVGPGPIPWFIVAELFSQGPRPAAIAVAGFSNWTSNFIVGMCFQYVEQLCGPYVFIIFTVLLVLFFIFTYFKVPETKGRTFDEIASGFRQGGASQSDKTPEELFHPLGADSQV

Compound: Nc1c2ccccc2nc2cc([N+](=O)[O-])ccc12
- inhibition [1]: 8.44%
- inhibition [2]: 9.98%
- inhibition [3]: 0.99%

Compound: OC1CCCN(Cc2cccc(-c3ccc(-c4nc5cc(F)ccc5[nH]4)cc3)c2)C1 (stereo unspecified)
- inhibition [1]: 4.24%
- inhibition [2]: 3.92%
- inhibition [3]: 4.6%

Compound: OC1CCC(Nc2ccc3ncc(-c4ccc(Cl)cc4)n3n2)CC1 (stereo unspecified)
- inhibition [1]: 8.13%
- inhibition [2]: 3.98%
- inhibition [3]: 4.08%

Compound: OCCN1CCN(c2ccc(Nc3ccnc4cc5ccccc5cc34)cc2)CC1
- inhibition [1]: 28.2%
- inhibition [2]: 33.3%
- inhibition [3]: 21.7%

Compound: OC(CNCCCc1ccccc1)c1cc(OCc2ccccc2)cc(OCc2ccccc2)c1 (stereo unspecified)
- inhibition [1]: 6.81%
- inhibition [2]: 2.05%
- inhibition [3]: 1.79%

Compound: CCCC1(C)CSc2ccccc2C(c2ccccc2)N1 (stereo unspecified)
- inhibition [1]: 4.9%
- inhibition [2]: 6.11%
- inhibition [3]: 7.67%

Compound: CC(=O)Nc1ccc(CN2CCC(CNC(=O)c3cc(-c4cccc(Cl)c4)cs3)C2)cc1 (stereo unspecified)
- inhibition [1]: -1.53%
- inhibition [2]: 0.33%
- inhibition [3]: 3.3%

Compound: Cc1cc(-c2ccc(NC(=O)N3CCc4cc(Br)c(N5CCN(C)CC5)cc43)cc2)ccc1C#N
- inhibition [1]: 11.9%
- inhibition [2]: 18.9%
- inhibition [3]: 8.55%

Compound: O=C(Nc1ccc(Cl)cc1)c1ccc(CN2CCCN(Cc3cccc(O)c3)CC2)cc1
- inhibition [1]: 1.65%
- inhibition [2]: 1.35%
- inhibition [3]: 2.47%

Compound: COc1ccc(CC(=O)NC2CCN(c3ccnc4cc(Cl)ccc34)C2)cc1 (stereo unspecified)
- inhibition [1]: -0.54%
- inhibition [2]: -0.22%
- inhibition [3]: -0.25%

Compound: COc1ccc(C2=CCN(c3ccc(Cl)c(Cl)c3)C2=O)cc1OCCN1CCCCC1
- inhibition [1]: 3.36%
- inhibition [2]: 1.21%
- inhibition [3]: -4.01%

Compound: CC(C)CNCc1cccc(-c2ccc(CN(CCCN3CCN(C)CC3)C(=O)CCC3CCCC3)cc2)c1
- inhibition [1]: 38.9%
- inhibition [2]: 56.9%
- inhibition [3]: 9.11%

Compound: COc1ccc2nccc([C@@H](O)CN3CCC(NCc4ccc5sc(=O)[nH]c5c4)CC3)c2c1
- inhibition [1]: 1.84%
- inhibition [2]: 5.11%
- inhibition [3]: 1.2%

Compound: O=C(c1cc2c(s1)-c1cccc(Cl)c1SC2)N1CCN(c2ccncc2)CC1
- inhibition [1]: 4.7%
- inhibition [2]: 3.88%
- inhibition [3]: 4.35%

Compound: CN(C)c1c(CNCCCCCCNCc2ccc3ccccc3c2N(C)C)ccc2ccccc12
- inhibition [1]: 8.79%
- inhibition [2]: 8.66%
- inhibition [3]: 7.38%

Compound: Oc1ccc2ccccc2c1CNCCC1CCCCC1
- inhibition [1]: 0.07%
- inhibition [2]: 0.52%
- inhibition [3]: 1.73%

Compound: CN1CCN(CC(O)CNC(=O)Nc2ccc(Br)cc2)CC1 (stereo unspecified)
- inhibition [1]: 3.01%
- inhibition [2]: 3.45%
- inhibition [3]: -0.7%
